High-throughput results: PubChem, National Center for Advancing Translational Sciences (NCATS)
NPSR antag: neuropeptide S receptor (human) antagonism, cAMP; Potency, µM (series often up to 38.3 µM), without a hit: top-dose activity change, negative = inhibition, actives largely listed as inhibitors; 1% of 220,000 active; CHO-NPSR cells, cAMP TR-FRET, antagonist mode; Q6W5P4; AID 1461; also: potency is read from the fitted curve at half-maximal effect; % is scaled to controls: 0 for no effect and ±100 for the full control effect; nearly all actives have a fitted effect of over 50% in size
Target sequence (Q6W5P4 whole entry, looked up): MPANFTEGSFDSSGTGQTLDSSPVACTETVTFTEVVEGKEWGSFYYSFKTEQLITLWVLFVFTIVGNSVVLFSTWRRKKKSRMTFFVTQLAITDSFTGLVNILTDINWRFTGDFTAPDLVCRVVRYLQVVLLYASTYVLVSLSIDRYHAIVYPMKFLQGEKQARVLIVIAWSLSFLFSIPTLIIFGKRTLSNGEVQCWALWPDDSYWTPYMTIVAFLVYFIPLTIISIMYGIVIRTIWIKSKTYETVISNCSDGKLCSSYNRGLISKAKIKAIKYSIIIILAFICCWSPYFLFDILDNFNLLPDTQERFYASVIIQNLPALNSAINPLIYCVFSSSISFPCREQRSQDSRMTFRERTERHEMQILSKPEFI
JMJD2E inh: JMJD2E (human) inhibition | B2RXH2 | JMJD2E catalytic domain, FDH-coupled NADH fluorescence (FDH is formaldehyde dehydrogenase) | Potency, µM (top dose mostly 57.1 µM), for the others: top-dose activity change, negative = inhibition, hits mostly inhibitors | 1.6% of 230,000 active; active = well fitted inhibition curve with a large enough effect, not every such curve was filed as active; inconclusive = small, poorly fitted or top-dose-only effect, or another doubt; inactive = no such curve, though single readings can be large or run the other way;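 also: potency is read from the fitted curve at half-maximal effect; 0% = wells with enzyme and -100% = buffer wells without enzyme; nearly all actives have a fitted effect of over 50% in size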
Sfp PPTase inh: blocks B. subtilis Sfp PPTase activity; Q9F4F7; Biochemical Sfp PPTase activity, qHTS; Potency, µM, for the others: largest response in the series, negative = inhibition, most hits filed as inhibitors; 3.5% of 310,000 active;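 also: the enzyme is Sfp with the accession as filed and its product quenches rhodamine fluorescence; potency is read from the fitted curve at half-maximal effect; 0% = enzyme reaction without inhibitor and -100% = no enzyme wells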
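Sfp 15 nM + cpd, 15 min RT; start w/ rhodamine-CoA 5 uM, BHQ-2-YbbR 12.5 uM (final); 50 mM Hepes pH 7.6, 10 mM MgCl2, 0.01% NP-40, 0.01% BSA; read 525/598 nm at 0 and 30 min.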
FBPA coupling cs: coupling enzyme interference in Giardia aldolase counter-screen. coupling enzyme system counterscreen, AmpLite Red fluorescence. activity change, negative = inhibition, % at 58.2 µM, hits read low. 0.67% of 290,000 active. AID 2472; in the data active = activity change below about -30%; also: % is scaled to controls: 0 for no effect and ±100 for the full control effect
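Final compound at 57.5 uM, incubated 10 min at RT with coupling enzyme reagent (glyceraldehyde-3-phosphate), then 20 min with substrate and AmpLite Red detection. Fluorescence read at 525/598 nm; tests interference with the coupling assay, not aldolase inhibition.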
RGS12 GoLoco inh-1: inhibitors of human Gai1-RGS12 GoLoco interaction (red fluorophore) | P63096 | Gai1:RGS12 GoLoco peptide FP, rhodamine, 10 min | Potency, µM (titrated, usually from 61.6 µM), for the others: top-dose activity, negative = inhibition, hits mostly inhibitors | 0.44% of 230,000 active | AID 880; active = well fitted inhibition curve with a large enough effect, not every such curve was filed as active; inactive = no such curve, though single readings can be large or run the other way; also: potency is read from the fitted curve at half-maximal effect; % is scaled to controls: 0 for no effect and ±100 for the full control effect; nearly all actives have a fitted effect of over 30% in size
ALDH1A1 inh-1: blocks purified human ALDH1A1 activity. Purified ALDH1A1, NADH fluorescence, propionaldehyde substrate. P00352. AID 1030. 7.3% of 220,000 active. Potency, µM (titrated, usually from 75.3 µM), inactives show top-dose activity, negative = inhibition, usual class: inhibitors; active = well fitted inhibition curve with a large enough effect, not every such curve was filed as active; inconclusive = small, poorly fitted or top-dose-only effect, or another doubt; inactive = no such curve, though single readings can be large or run the other way;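 also: potency is read from the fitted curve at half-maximal effect; plate controls were no enzyme wells and a reference inhibitor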
Target sequence (P00352 whole entry, looked up): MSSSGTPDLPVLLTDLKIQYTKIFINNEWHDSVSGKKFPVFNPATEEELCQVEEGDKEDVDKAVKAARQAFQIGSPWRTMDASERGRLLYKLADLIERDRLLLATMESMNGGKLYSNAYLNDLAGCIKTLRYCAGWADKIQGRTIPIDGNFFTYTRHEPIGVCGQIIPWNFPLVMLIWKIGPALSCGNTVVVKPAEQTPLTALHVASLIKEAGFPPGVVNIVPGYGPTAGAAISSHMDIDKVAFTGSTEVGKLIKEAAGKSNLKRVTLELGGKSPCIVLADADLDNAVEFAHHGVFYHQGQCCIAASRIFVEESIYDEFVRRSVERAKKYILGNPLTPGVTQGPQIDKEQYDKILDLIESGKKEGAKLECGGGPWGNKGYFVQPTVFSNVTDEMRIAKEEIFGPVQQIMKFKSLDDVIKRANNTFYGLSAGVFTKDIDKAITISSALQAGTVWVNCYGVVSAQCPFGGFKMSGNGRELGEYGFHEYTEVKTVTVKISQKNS
RGS12 GoLoco inh-2: RGS12 (human) GoLoco motif inhibition, red FP. Gai1/rhodamine-RGS12 GoLoco peptide fluorescence polarization. shares compounds with RGS12 GoLoco inh-1. Potency, µM (top dose mostly 57.1 µM), for inactives: at the top dose activity, negative = inhibition, most hits filed as inhibitors. AID 2390. 50% of 110 active
ALDH1A1 inh-2: Confirms inhibition of human ALDH1A1 with counterscreen | shares compounds with ALDH1A1 inh-1 | 90% of 90 active | purified ALDH1A1, NADH fluorescence, propionaldehyde/NAD+ | Potency, µM (doses to about 57.1 µM), inactives show at the top dose activity change, negative = inhibition, usual class: inhibitors; calls by dose curve
Sfp inh conf: Sfp phosphopantetheinyl transferase inhibition, confirmation | shares compounds with Sfp PPTase inh | Sfp PPTase enzymatic assay, qHTS titration | Potency, µM (series often up to 114 µM), inactives show at the highest dose activity change, negative = inhibition, usual class: inhibitors | 79% of 380 active | AID 2701;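 also: potency is read from the fitted curve at half-maximal effect; plate controls were uninhibited Sfp reaction for no effect and no enzyme control for full effect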
Sfp PPTase gel: Blocks Sfp PPTase activity, gel read-out; shares compounds with Sfp PPTase inh; purified Sfp, gel-based phosphopantetheinylation read-out; 20% of 210 active; Potency, µM, usual class: inhibitors;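 active = potency below 100 µM; inconclusive = dose-dependent response but potency above 100 µM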;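 also: band intensities scaled against SCH202676 control wells before curve fitting; potency is an IC50 for inhibitors of Sfp transfer activity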
Starred values were filed as active, the others as inactive; i = inactive; ? = inconclusive; nt = no result shown; ! = repeats disagree; [ ] = remark or other dose. Only some compounds are listed: those with a hit (about 8.5% of all), similar ones and a draw of the others. Unless noted, calls follow the shape of the dose curve; as a rule, active = well fitted curve in the direction sought with a large enough effect; inconclusive = small, poorly fitted or top-dose-only effect, or another doubt; inactive = no such curve, though single readings can be large; an effect the other way counts as inactive or inconclusive.

SMILES	NPSR antag	JMJD2E inh	Sfp PPTase inh	FBPA coupling cs	RGS12 GoLoco inh-1	ALDH1A1 inh-1	ALDH1A1 inh-2	others
O=C1c2ccc3c4c(ccc(c24)C(=O)N1CCCCO)C(=O)N(CCCCO)C3=O	-32.8%	?	15.4%	-39.5*	25.1µM*	?	nt	RGS12 GoLoco inh-2=11.2µM*
COc1ccc(S(=O)(=O)NCC2CCCN(C(=O)CC3CCCC3)C2)cc1 (configuration not stated)	3.3%	-24.5%	5.7%	2.6	0.8%	0.794µM*	0.891µM*
COc1ccccc1N1C(=O)C=C(Sc2nc(C)cc(C)n2)C1=O	?	0.8%	3.16µM*	-2.6	1.41µM*	nt	nt	RGS12 GoLoco inh-2=?;Sfp inh conf=1.67µM*;Sfp PPTase gel=6.17µM*
O=C(CCSCc1ccccc1F)NCc1ccc(F)cc1	nt	nt	10.1%	1.8	nt	nt	nt
O=C(c1cccc(Cl)c1)N1CCN(CCCc2ccccc2)CC1	nt	nt	-25.4%	0.5	nt	nt	nt
Cc1ccc(NC(=O)Cn2sc3nc(C)cc(C)c3c2=O)c(Cl)c1	-15.9%	?	2.82µM*	0.7	17.8µM*	nt	nt	RGS12 GoLoco inh-2=11.2µM*
Cc1cc(C)c2c(=O)n(CC(=O)Nc3ccc(Cl)cc3)sc2n1	-26.1%	28.2µM*	3.55µM*	5.8	25.1µM*	nt	nt	RGS12 GoLoco inh-2=?
CNc1c(NS(=O)(=O)c2cc(Cl)ccc2OC)c(=O)oc2ccccc12	nt	nt	-0.2%	-0.8	nt	nt	nt
COCC(=O)N1CCC2(CC1)CCN(C(c1ccccc1)c1ccccc1)CC2	nt	nt	5.1%	1.1	6.7%	10.8%	nt
O=C(COc1ccc(Cl)cc1)N1CCN(Cc2ccc3c(c2)OCO3)CC1	nt	-0.6%	4.5%	1.1	22.4µM*!	5.8%	nt	RGS12 GoLoco inh-2=9.0%[0.0121 µM]
COc1ccc(C(=O)n2nnc3ccccc32)cc1OC	-23.4%	1.1%	-15.6%	0.3	0.1%	1.4%	nt
Cc1cc(C)c2c(=O)n(CC(=O)Nc3cccc(F)c3)sc2n1	-30.7%	?	3.16µM*	1.7	31.6µM*	nt	nt	RGS12 GoLoco inh-2=31.6µM*
Cc1cc(N2C(=O)NC(=O)CC2C)c(C)cc1C(C)C (configuration not stated)	-3.7%	-0.9%	6.8%	1.3	4.2%	-2.3%	nt
COc1ccc(S(=O)(=O)NCC2CCCN(C(=O)c3sccc3C)C2)cc1 (configuration not stated)	2.0%	6.0%	9.1%	0.9	8.9%	0.178µM*	0.0891µM*
O=S(=O)(c1ccccc1)c1nc(-c2ccco2)oc1NCc1ccco1	-5.8%[46.1 µM]	-7.8%	-7.5%	0.2	7.5%	-5.6%	nt
O=C1C(=O)N(Cc2ccc(Cl)c(Cl)c2)c2ccccc21	nt	1.7%	50.1µM*	-1.4	11.5%	0.0501µM*	0.0794µM*
CC(=O)c1nn(-c2ccc(Cl)cc2)c(=O)[nH]c1=O	nt	nt	6.4%	-2.7	nt	nt	nt
Cc1c(Cl)cccc1NC(CC(=O)c1ccccc1)C(=O)O (configuration not stated)	-15.0%	-7.1%	7.94µM*	1.2	-11.7%	0.316µM*	-21.1%	Sfp inh conf=10.5µM*;Sfp PPTase gel=i
COc1ccc2c(c1OC)C(=O)OC2[C@H]1c2c(cc3c(c2OC)OCO3)CCN1C (some centres not stated)	nt	9.8%[25.5 µM]	4.3%	-0.1	5.1%[21.6 µM]	0.0%[20.9 µM]	nt
Oc1ccc(/C=C/c2ccc3cccc(O)c3n2)cc1Br	nt	nt	-8.3%	-4.5	nt	nt	nt
COC(=O)c1c(NC(=O)CCCC(=O)O)sc2c1CCC2	-11.8%[46.1 µM]	?	15.2%	5.6	9.0%	?	nt
COC(=O)Nc1sc2c(c1C(N)=O)CCC(C)C2 (configuration not stated)	10.6%	-9.7%	3.55µM*	-12.0	4.9%	-8.6%	nt	Sfp inh conf=14.8µM*
Cc1ccc(Cl)cc1N1CCN(S(=O)(=O)c2c(C)[nH]c(C)c2C(=O)N2CCCCC2)CC1	nt	nt	1.3%	0.6	nt	nt	nt
COc1ccc(CCNC(=O)CC2SC(=NCCC(C)C)NC2=O)cc1OC (configuration not stated)	13.8%	12.3%	11.1%	0.3	2.0%	?	nt
CC(C)c1nc(N(C)S(C)(=O)=O)nc(-c2ccc(F)cc2)c1/C=C/C(O)CC(O)CC(=O)O (configuration not stated)	nt	-2.1%	9.9%	3.5	1.4%	0.224µM*	0.126µM*
SMILES	NPSR antag	JMJD2E inh	Sfp PPTase inh	FBPA coupling cs	RGS12 GoLoco inh-1	ALDH1A1 inh-1	ALDH1A1 inh-2	others
C[C@H](NC(=O)[C@H](Cc1ccccc1)NC(=O)c1cc2cc(Cl)ccc2n1C)C(=O)O	nt	nt	28.0%	6.9	nt	nt	nt
O=C(CN1CCN(C2CCCCC2)CC1)Nc1ccccc1-c1ccccc1	0.7%[46.1 µM]	?	?	-5.4	-11.5%	6.31µM*	?
Cc1ccc2[nH]c(=O)c(CN(CC3CCCO3)C(=S)NCc3ccco3)cc2c1 (configuration not stated)	-11.9%	-11.2%	-5.1%	2.4	5.5%	?	nt
Nc1[nH]c(N=NC(=O)c2ccccc2)c2ccccc12	-10.3%	3.1%	-25.1%	-6.7	9.4%	?	nt
O=C1O/C(=C/Br)CCC1c1cccc2ccccc12 (configuration not stated)	?	0.9%	nt	nt	-9.0%	0.501µM*	0.631µM*
CCOC(=O)N1CCN(CC(O)COc2cc(C)cc(C)c2)CC1 (configuration not stated)	nt	nt	10.7%	4.5	nt	nt	nt
O=C(Nc1ccc(S(=O)(=O)NC2=NCCCCC2)cc1)c1ccc2ccccc2n1	6.6%	-7.5%	8.8%	-5.6	7.2%	3.5%	nt
CCOc1ccc(NC(=O)Cn2sc3nc(C)cc(C)c3c2=O)cc1	-29.1%	?	2.82µM*	-0.7	15.8µM*	nt	nt	RGS12 GoLoco inh-2=?
COc1ccc([N+](=O)[O-])cc1NC(=O)C(C)N1CCN(C(=O)c2ccco2)CC1 (configuration not stated)	-15.9%	-2.6%	1.6%	0.9	2.5%	1.26µM*	3.16µM*
CC(NC(=S)Nc1ccc(Cl)cc1)C(c1ccccc1)N1CCOCC1 (configuration not stated)	-33.7%	3.8%	20.0%	0.8	6.9%	-2.3%	nt
Nc1cccn2c(-c3ccc(Cl)cc3)cnc12	5.4%	?	15.8µM*	-30.9*	36.9%	28.2µM*	nt	Sfp inh conf=?;Sfp PPTase gel=?
CCN(CC)C(=O)CSc1nc2ccccc2c(=O)n1CCC(=O)NCc1ccc(F)cc1	-31.2%[46.1 µM]	-3.6%	11.9%	1.7	13.1%	1µM*	1.99µM*
